The source made the active and inactive calls.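 How the source made its calls, unless noted: active means compounds lowering colon cancer cell viability after pretreatment blocking the GSK3B kinase; inactive means the rest.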
Assays:
[1] = stimulators of nuclear beta-catenin in C2C12, primary screen, imaging, WNT3A-conditioned medium, mouse C2C12, NPC library (AID 1117326; in the data active means nuclear beta-catenin stimulation mostly above about 4.2%, no sharp cut-off; inactive means mostly below about 10%; further: reference of the scale not given here); conditions: stronger effect = higher value
[2] = stimulators of insulin release from INS-1E, primary screen, cell-based, 5 mM glucose, NPC library (AID 1117329;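 active means compound raises insulin release from rat beta cells at 5 mM glucose, no numeric limit stated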; further: reference of the scale not given here); conditions: rat INS-1E insulin secretion, at 10 µM, stronger effect = higher value
[3] = growth inhibition of GSK3B-pretreated HCT116 cells – cell-based, CellTiter-Glo, 0.2 to 20 µM (AID 1117336); conditions: HCT116 viability after GSK3B inhibitor, at 20 µM, stronger effect = higher value
[4] = inhibition of endothelial tube formation, primary screen, imaging, VEGF stimulated, CD31 staining, tube area, NPC library (AID 1117340;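 active means compound that reduces growth-factor-driven endothelial tube area in a mixed cell culture, no cutoff stated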); conditions: VEGF-stimulated ADSC/ECFC co-culture, at 10 µM, stronger effect = higher value
[5] = glucagon-like peptide 1 release enhancers, primary assay, NCI-H716 cell line, NPC library (AID 1117341;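 active means compound raises GLP1 secretion from the human gut endocrine cells, with no numeric limit stated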; further: reference of the scale not given here); conditions: NCI-H716 cells, at 10 µM, stronger effect = higher value
[6] = HCT116 colon cancer cell growth inhibition, primary screen, CellTiter-Glo luminescence, NPC library (AID 1117342;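 active means compounds that lower survival of HCT116 colon cancer cells in the luminescence readout, no numeric limit stated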); conditions: at 20 µM (top of the series)
[7] = CellTiter-Glo luminescent readout of SW480 viability loss, NPC library primary (AID 1117343;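 active means compounds that lower viability of the colon cancer cells in the luminescence readout, with no numeric limit stated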); conditions: CellTiter-Glo luminescence; at 20 µM (top of the series)
[8] = decreased DLD-1 cellular survival, CellTiter-Glo luminescent readout, NPC compound collection, primary HTS (AID 1117346;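 active means compounds that lower survival of DLD-1 colon cancer cells in the luminescence readout, no cutoff given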); conditions: DLD-1 viability, CellTiter-Glo luminescence; at 20 µM (top of the series)
[9] = molecular target: 6-phosphogluconate dehydrogenase, decarboxylating (Homo sapiens) (UniProt P52209); assay: 6PGD enzyme inhibitors, primary screen, biochemical, human, recombinant enzyme, NADPH absorbance (AID 1159550;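 active means at least 20% inhibition of 6-phosphogluconate dehydrogenase activity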); conditions: recombinant 6PGD, NADPH absorbance 341 nm; at 10 µM; stronger effect = higher value
6-phosphogluconate dehydrogenase, decarboxylating (Homo sapiens), sequence (P52209 whole entry, looked up): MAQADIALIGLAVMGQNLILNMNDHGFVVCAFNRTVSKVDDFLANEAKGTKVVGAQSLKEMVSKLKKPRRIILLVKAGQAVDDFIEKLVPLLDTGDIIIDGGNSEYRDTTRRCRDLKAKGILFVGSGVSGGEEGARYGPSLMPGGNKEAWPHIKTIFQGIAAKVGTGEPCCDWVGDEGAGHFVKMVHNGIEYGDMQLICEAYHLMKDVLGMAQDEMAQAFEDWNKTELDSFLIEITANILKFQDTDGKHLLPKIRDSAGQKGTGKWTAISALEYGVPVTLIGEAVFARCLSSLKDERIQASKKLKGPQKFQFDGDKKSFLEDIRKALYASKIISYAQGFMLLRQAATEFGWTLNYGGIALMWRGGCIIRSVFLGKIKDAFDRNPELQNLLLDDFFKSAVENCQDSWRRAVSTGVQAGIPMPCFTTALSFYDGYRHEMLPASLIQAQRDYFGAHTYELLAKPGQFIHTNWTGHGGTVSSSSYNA

| Structure (SMILES) | nuclear beta-catenin stimulation ([1]; at 10 µM) | nuclear beta-catenin stimulation ([1]; stimulation, at 2 µM) | insulin secretion stimulation [2] | viability decrease [3] | tube area decrease [4] | GLP1 secretion stimulation [5] | inhibition of viability [6] | viability decrease (inhibition) [7] | viability decrease (inhibition) [8] | inhibition [9] |
| --- | --- | --- | --- | --- | --- | --- | --- | --- | --- | --- |
| COc1cc(OC)cc(OC)c1 | 1.2% (inactive) | -0.8% | 2.1% (inactive) | -6.5% (inactive) | 7.3% (inactive) | -0.4% (inactive) | -3.13% (inactive) | -10.2% (inactive) | -8.5% (inactive) | 14.4% (inactive) |
| CCCCCCCCCCCCCCCCC(C(=O)O)C(O)(CC(=O)O)C(=O)O (configuration not stated) | -0.9% (inactive) | -0.6% | 3.2% (inactive) | 99.8% (active) | -7.3% (inactive) | -2.9% (inactive) | 99.3% (active) | 103% (active) | 102% (active) | – |
| CCCCCCCCCCCCCCCCCCOCC(O)CO (configuration not stated) | 3.8% (inactive) | 2.8% | 1.3% (inactive) | -5.2% (inactive) | 7.6% (inactive) | 30.1% (active) | -10.7% (inactive) | 4.8% (inactive) | -8.8% (inactive) | -2.18% (inactive) |
| CO[C@H]1C=CO[C@@]2(C)Oc3c(C)c(O)c4c(O)c(c(/C=N/N5CCN(C)CC5)c(O)c4c3C2=O)NC(=O)/C(C)=C\C=C[C@H](C)[C@H](O)[C@@H](C)[C@@H](O)[C@@H](C)[C@H](OC(C)=O)[C@@H]1C | 0.6% (inactive) | 1.2% | 1.4% (inactive) | 67.8% (active) | 48.6% (active) | -1.8% (inactive) | 67.5% (active) | 87.1% (active) | 65.6% (active) | – |
| C1CCC(C(CC2CCCCN2)C2CCCCC2)CC1 (configuration not stated) | 22.1% (inactive) | 1.1% | 7.6% (inactive) | 101% (active) | 9.8% (inactive) | 4.9% (inactive) | 100% (active) | 120% (active) | 103% (active) | 12.3% (inactive) |
| Cc1nc(-c2ccc(OCC(C)C)c(C#N)c2)sc1C(=O)O | 1.3% (inactive) | 0.4% | 3.8% (inactive) | 25.8% (inactive) | -47.3% (inactive) | 4.1% (inactive) | 25.4% (inactive) | 57.5% (active) | 28.7% (inactive) | – |
| CN1CCC[C@@H]1CCO[C@](C)(c1ccccc1)c1ccc(Cl)cc1 | 7.8% (inactive) | 2.3% | 1.3% (inactive) | 25.3% (inactive) | 55% (active) | 10.3% (inactive) | 78.8% (active) | 113% (active) | 86.8% (active) | 12.4% (inactive) |
| CC(=O)O[C@]1(C(C)=O)CC[C@H]2[C@@H]3C=C(Cl)C4=CC(=O)CC[C@]4(C)[C@H]3CC[C@@]21C | 1.1% (inactive) | -0.3% | 0% (inactive) | 56.2% (active) | 22.4% (inactive) | 1.3% (inactive) | 52.6% (active) | 57.1% (active) | 7.1% (inactive) | -12% (inactive) |
| CCN(CCCCOC(=O)c1ccc(OC)c(OC)c1)C(C)Cc1ccc(OC)cc1 (configuration not stated) | 0.6% (inactive) | 0.5% | 49.6% (active) | -125% (inactive) | 23.2% (inactive) | 0.3% (inactive) | 26.7% (inactive) | 20% (inactive) | 8% (inactive) | -12.1% (inactive) |
| CN1C(C(=O)Nc2ccccn2)=C(O)c2sccc2S1(=O)=O | 0.8% (inactive) | 1% | 1.6% (inactive) | -17.8% (inactive) | 2.6% (inactive) | 0.4% (inactive) | 8.2% (inactive) | 13.4% (inactive) | -0.2% (inactive) | -2.82% (inactive) |
| CCCCC(=O)O[C@]1(C(=O)CO)[C@@H](C)C[C@H]2[C@@H]3CCC4=CC(=O)C=C[C@]4(C)[C@@]3(F)[C@@H](O)C[C@@]21C | 2.9% (inactive) | 5.5% | -4.4% (inactive) | -106% (inactive) | 2.4% (inactive) | 8.1% (inactive) | 12.9% (inactive) | -0.4% (inactive) | 11% (inactive) | -3.61% (inactive) |
| CCCCOc1cc(C(=O)NCCN(CC)CC)c2ccccc2n1 | 5.7% (inactive) | 1.8% | 1.6% (inactive) | -47.5% (inactive) | 3.5% (inactive) | 7.7% (inactive) | 45.3% (inactive) | 49.2% (inactive) | 29.5% (inactive) | -0.88% (inactive) |
| CC(=O)OCC(=O)[C@H]1CC[C@H]2[C@@H]3CCC4=CC(=O)CC[C@]4(C)[C@H]3CC[C@]12C | -1.4% (inactive) | -0.5% | 0.3% (inactive) | 0.8% (inactive) | -2.5% (inactive) | -0.6% (inactive) | 34.5% (inactive) | 1.2% (inactive) | -9.6% (inactive) | 2.51% (inactive) |
| CC(=O)Oc1ccc(C(c2ccc(OC(C)=O)cc2)c2ccccn2)cc1 | -0.9% (inactive) | -2.7% | 2.65% (inactive) | 41.4% (inactive) | 15.6% (inactive) | 5.8% (inactive) | 67.8% (active) | -6% (inactive) | 53.5% (active) | 4.53% (inactive) |
| CCN(CC)CCOC(=O)C(Cc1cccc2ccccc12)CC1CCCO1 (configuration not stated) | 0.6% (inactive) | 0.5% | 7.9% (inactive) | -120% (inactive) | -1.6% (inactive) | 8.3% (active) | 26.1% (inactive) | 37.7% (inactive) | 2.6% (inactive) | -4.35% (inactive) |
| O=c1[nH]cnc2nc[nH]c12 | -0.2% (inactive) | 1.5% | 0.7% (inactive) | -11% (inactive) | -3.2% (inactive) | 0.7% (inactive) | -26.8% (inactive) | -73% (inactive) | -26.4% (inactive) | 4.21% (inactive) |
| CCOC(=O)[C@H](CCc1ccccc1)N[C@@H](C)C(=O)N1CCC[C@H]1C(=O)O | 4.4% (inactive) | 1.5% | 0.7% (inactive) | 1.3% (inactive) | -1.3% (inactive) | 19.8% (inactive) | -3.77% (inactive) | 12.5% (inactive) | 3.4% (inactive) | -2.48% (inactive) |
| CO[C@]12C[C@@H](COC(=O)c3cncc(Br)c3)CN(C)[C@@H]1Cc1cn(C)c3cccc2c13 | 0.8% (inactive) | 2.5% | 8.2% (inactive) | 8.4% (inactive) | 0.8% (inactive) | 7.1% (inactive) | 43.7% (inactive) | 76.9% (active) | 23.6% (inactive) | 6.31% (inactive) |
| O=C1OCCN1/N=C/c1ccc([N+](=O)[O-])o1 | 1.7% (inactive) | -0.6% | -3% (inactive) | 24.6% (inactive) | -8.5% (inactive) | 5.7% (inactive) | 12.3% (inactive) | 74.9% (active) | 25.6% (inactive) | 12.5% (inactive) |
| C[C@]12CCC(=O)C=C1CC[C@@H]1[C@@H]2[C@@H](O)C[C@@]2(C)[C@H]1CC[C@]2(O)C(=O)COP(=O)(O)O | -0.6% (inactive) | -0.1% | 1.8% (inactive) | -2.5% (inactive) | -8.4% (inactive) | -1% (inactive) | -7.2% (inactive) | -5.9% (active) | -10.7% (inactive) | 7.31% (inactive) |
| COC(=O)Nc1nc2ccc(Sc3ccccc3)cc2[nH]1 | 56.8% (active) | 33.5% | 1.1% (inactive) | 48% (active) | 103% (active) | 48.3% (active) | 94.4% (active) | 81.8% (active) | 45.8% (active) | 10.3% (inactive) |
| COc1ccc(CCN2CCC(Nc3nc4ccccc4n3Cc3ccc(F)cc3)CC2)cc1 | -1.3% (inactive) | 3.9% | 5.85% (inactive) | 108% (active) | 98.1% (active) | 14% (inactive) | 112% (active) | 129% (active) | 100% (active) | 14.2% (inactive) |
| C[C@@H]1C[C@H]2[C@@H]3CCC4=CC(=O)C=C[C@]4(C)[C@@]3(F)[C@@H](O)C[C@]2(C)[C@@]1(O)C(=O)COP(=O)(O)O | 1.2% (inactive) | 0.8% | -6.4% (inactive) | -4.3% (inactive) | 0.7% (inactive) | -2.2% (inactive) | 2.57% (inactive) | 24.1% (inactive) | -4.8% (inactive) | -4.39% (inactive) |
| C[N+]1(C)[C@@H]2CC(OC(=O)[C@H](CO)c3ccccc3)C[C@H]1[C@@H]1O[C@@H]12 (some centres not stated) | 1.5% (inactive) | 0.9% | 0.2% (inactive) | -19.7% (inactive) | 5.6% (inactive) | -2.3% (inactive) | 2% (inactive) | -6.3% (inactive) | -6.1% (inactive) | 0.481% (inactive) |
| NC(N)=NCCN1CCCCCCC1 | 0.1% (inactive) | -0.3% | -1.2% (inactive) | 1.25% (inactive) | 3.7% (inactive) | -0.1% (inactive) | 30% (inactive) | -11.2% (inactive) | 23.4% (inactive) | 10.5% (inactive) |
| CC1=C(C(=O)O)N2C(=O)[C@@H](NC(=O)[C@H](N)C3=CCC=CC3)[C@H]2SC1 | -1.1% (inactive) | -2.4% | 0.35% (inactive) | 47.6% (inactive) | 0.9% (inactive) | 1.6% (inactive) | 44% (inactive) | 34.9% (inactive) | 16.5% (inactive) | 12.9% (inactive) |
| O=C(O)[C@@H](O)[C@H](O)[C@H](O)[C@@H](O)C(=O)O | -1.3% (inactive) | -0.3% | 3.6% (inactive) | -8.4% (inactive) | 23.5% (inactive) | -1.9% (inactive) | 1.7% (inactive) | 57.2% (active) | -6.1% (inactive) | 3.91% (inactive) |
| NC(=O)NC1NC(=O)NC1=O (configuration not stated) | -0.1% (inactive) | 1.1% | -2.3% (inactive) | -10.1% (inactive) | 1.2% (inactive) | -1.2% (inactive) | 8% (inactive) | 0.3% (inactive) | -6.65% (inactive) | 4.15% (inactive) |

From PubChem BioAssay
